# PLK1 PBD block: blocks phosphopeptide binding to human PLK1 polo-box domain; P53350; Potency, µM, for inactives: max response, negative = inhibition, most hits filed as inhibitors; 360,000 compounds, 2.8% hits; Plk1 PBD binding of FITC phosphopeptide, fluorescence polarization; note: potency is the fitted concentration of half-maximal effect; series mostly up to about 57 µM; % is set by controls: 0 for no effect and ±100 for the full control effect; nearly all actives have a fitted effect of over 65% in size
# BAZ2B block: inhibitors of human BAZ2B bromodomain; Q9UIF8; Potency, µM (titrated, usually from 114 µM), for inactives: at the highest dose activity change, negative = inhibition, hits mostly inhibitors; 360,000 compounds, 4.4% hits; AlphaScreen BAZ2B-H3K14Ac peptide displacement; note: potency is the fitted concentration of half-maximal effect; % is set by controls: 0 for no effect and ±100 for the full control effect; nearly all actives have a fitted effect of over 60% in size
#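 Inhibition is scored as reduced AlphaScreen emission. The BAZ2B/b-H3(5-23)K14Ac complex (50 nM each) in PBS pH 7.4, 0.01% Tween-20 meets compound (up to 110 uM) for 30 min at RT before bead addition.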
# JMJD2A Tudor inh: blocks the human JMJD2A Tudor domain | O75164 | AlphaScreen JMJD2A-Tudor / H3K4me3 peptide binding | Potency, µM (series often up to 114 µM), for inactives: at the top dose activity change, negative = inhibition, actives largely listed as inhibitors | 390,000 compounds, 4.4% hits | AID 504339; note: potency is the fitted concentration of half-maximal effect; % is set by controls: 0 for no effect and ±100 for the full control effect; nearly all actives have a fitted effect of over 50% in size
# HP1b chromo inh: blocks HP1-beta chromodomain binding to methylated histone tails | AlphaScreen HP1-beta / biotin-H3K9me3 peptide binding | P83916 | 390,000 compounds, 0.56% hits | Potency, µM (series often up to 114 µM), for inactives: top-dose activity change, negative = inhibition, hits mostly inhibitors; note: potency is the fitted concentration of half-maximal effect; nearly all actives have a fitted effect of over 70% in size
#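 HP1-beta protein (50 nM final) preincubated 30 min at room temperature with biotinylated H3(1-18)K9me3 peptide (50 nM) in PBS pH 7.4, 0.01% Tween-20, then compound added for 30 min. AlphaScreen streptavidin donor/nickel chelate acceptor beads (10 ug/mL final), 30 min dark, luminescence read.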
# G9a inh: G9a (human) methyltransferase inhibition; G9a H3K9 monomethylation, AlphaScreen, 2 h; Potency, µM (highest dose often 102 µM), for the others: at the top dose activity, negative = inhibition, hits mostly inhibitors; 350,000 compounds, 8.8% hits; note: potency is the fitted concentration of half-maximal effect; % is set by controls: 0 for no effect and ±100 for the full control effect; nearly all actives have a fitted effect of over 75% in size
# Target sequence (Q96KQ7 913-1193 limits assumed): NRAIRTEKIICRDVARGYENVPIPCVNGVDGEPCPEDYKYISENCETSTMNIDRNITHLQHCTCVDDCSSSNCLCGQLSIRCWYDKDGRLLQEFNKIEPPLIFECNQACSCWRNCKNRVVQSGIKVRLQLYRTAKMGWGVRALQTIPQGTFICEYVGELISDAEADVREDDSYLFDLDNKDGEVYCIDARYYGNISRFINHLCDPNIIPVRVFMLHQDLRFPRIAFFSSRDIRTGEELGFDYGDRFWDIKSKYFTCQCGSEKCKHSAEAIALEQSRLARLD
#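 Step 1: enzyme (final 20 nM) with compound, 15 min RT. Step 2: substrate peptide 500 nM and SAM 20 uM, 2 h RT. Step 3: anti-H3K9me1 antibody and AlphaScreen beads, 10 min, then plate read.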
# PI5P4K alpha inh: PI5P4K alpha (human) kinase inhibition; PI5P4Kalpha enzyme, ADP-Glo luminescence, 60 min; stronger effect = lower value; P48426; AID 652105; max response, %; 330,000 compounds, 1.2% hits; active = max response of -50% or lower; inconclusive = between -30% and -50%; inactive = -30% or higher; note: value at the top dose of about 77 µM; % is set by controls: 0 for no effect and ±100 for the full control effect
# Target sequence (P48426 whole entry, looked up): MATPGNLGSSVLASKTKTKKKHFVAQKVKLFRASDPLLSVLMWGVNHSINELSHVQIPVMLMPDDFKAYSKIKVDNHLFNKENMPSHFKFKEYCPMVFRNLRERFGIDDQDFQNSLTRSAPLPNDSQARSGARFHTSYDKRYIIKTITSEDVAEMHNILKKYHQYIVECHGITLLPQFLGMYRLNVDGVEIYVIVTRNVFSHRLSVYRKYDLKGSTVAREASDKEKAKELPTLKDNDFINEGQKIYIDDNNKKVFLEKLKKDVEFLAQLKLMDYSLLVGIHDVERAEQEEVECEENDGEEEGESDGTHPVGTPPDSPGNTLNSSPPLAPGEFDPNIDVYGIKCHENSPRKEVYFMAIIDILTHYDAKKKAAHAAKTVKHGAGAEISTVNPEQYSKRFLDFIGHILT
#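 Quantitative HTS of the MLSMR library against PI5P4Kalpha with substrate. ATP added last at 5 microM final; room temperature, 60 minutes. Remaining ATP depleted, ADP converted and read as luminescence.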
# * = called active by the depositor; u = inconclusive; x = no result given; [ ] = remark or other dose. In the library only some 12% were active in any assay of this set; here they are far more common. Unless noted, calls come from the whole dose curve; as a rule, active = well fitted curve in the direction sought with a large enough effect; inconclusive = small, poorly fitted or top-dose-only effect, or another doubt; inactive = no such curve, though single readings can be large; an effect the other way counts as inactive or inconclusive.
SMILES,PLK1 PBD block,BAZ2B block,JMJD2A Tudor inh,HP1b chromo inh,G9a inh,PI5P4K alpha inh
O=C1NC2(CCCCC2)OC12CCCCC2,1%,x,3%,39%,x,16
CCN(CC)CCNC(=O)C(Oc1ccccc1)Oc1ccccc1,3%,-6%,-1%,13%,9%,2
O=C(NCCN1CCN(C(=O)c2ccc(Br)cc2)CC1)c1ccc(Br)cc1,-4%,-5%,-21%,39%,1%,1
COc1cc(C2C(C(=O)c3ccc(C)o3)=C(O)C(=O)N2Cc2ccccc2)ccc1O (stereo not drawn),-9%,-36%,u,-11%,45µM*,-3
COc1ccc(/C=C2\SC(=S)N(NS(=O)(=O)c3ccc(C)cc3)C2=O)c(OC)c1,u,u,56µM*,-19%[57 µM],-46%,-76*
CN(Cc1cccs1)c1ncnc2ccc(-c3ccc4cnn(C)c4c3)cc12,x,x,-32%,x,x,x
Cc1onc(-c2c(Cl)cccc2Cl)c1CO/N=C(\C#N)c1c(Cl)cccc1Cl,6%,-1%,34%,53%,79%,16
Cc1ccc(C(=O)N(Cc2ccco2)Cc2ccco2)cc1,x,u,-29%,13%,u,x
O=C(CCC(=O)N1CCN(c2ccc(O)cc2)CC1)c1cccs1,4%,-29%,-11%,-18%,13µM*,-7
Cc1cc(=O)[nH]c2cc(O)ccc12,-1%,11%,-13%,3%,-14%,x
COc1cc(OC)c2c(-c3ccccc3)cc(=O)oc2c1C(CCN1CCCC1)c1ccc2c(c1)OCO2 (stereo not drawn),-21%,-38%,u,-9%,-47%[59 µM],-22
O=C(CSc1nnc2n1CCCN2)c1ccc([N+](=O)[O-])cc1,u,-38%,u,-1%,40µM*,-12
O=C(CN1C(=O)CSC1=O)Nc1ccc(N2CCOCC2)cc1,-8%,7%,0%,20%,16µM*,-1
C=C1c2cccc(C(F)(F)F)c2O[C@H](C(=O)OCC)[C@@H]1CCCCCC,x,x,x,x,91%,x
O=C1N=C(N2CCN(c3cccc4ccccc34)CC2)S/C1=C/c1cccs1,-7%,-5%,-26%,-17%,-29%[12.7 µM],1
COc1ccc(C(=O)CCN2CCCCCC2)cc1,16µM*,-7%,-8%,25%,8.9µM*,x
COc1ccc(S(=O)(=O)N2CCN(C(=S)Nc3ccc(S(N)(=O)=O)cc3)CC2)cc1,-2%,-27%,-22%,11%,79µM*,-3
COC(=O)Cc1cc(=O)n(-c2nc3ccccc3[nH]2)[nH]1,-11%,7.9µM*,18µM*,27%,6%[59 µM],x
CCCCCn1c(-c2ccco2)nc2nc3ccccc3nc21,-3%,1%,5%,44%,-4%[59 µM],-1
Cc1ccc(C)c(OCCCNCc2ccccc2)c1,2%,u,45µM*,-20%,u,5
O=C(CNC(=O)c1ccc(Cl)cc1)OCc1cc(=O)n2nc(C3CC3)sc2n1,x,-9%,-11%,25%,2%[59 µM],x
COc1ccc(C2CC23N=C(c2ccccc2)OC3=O)cc1 (stereo not drawn),17µM*,4%,15%,92%,-5%[59 µM],-2
C#CCOCCOCCOCCNc1nc(N2CCN(C(=O)[C@H](CCCCN)n3cc(CC(C)O)nn3)CC2)nc(N2CCN(C(=O)[C@H](CCCCN)n3cc(CC(C)O)nn3)CC2)n1 (stereo partly drawn),-2%,-34%,-15%,38%,-3%[2.33 µM],2
COc1cc(NC(=S)N2CCCC(CO)C2)cc(OC)c1 (stereo not drawn),21µM*,-15%,7%,13%,u,3
CCOc1ccc(S(=O)(=O)N/N=C(\C)Cc2ccc(OC)cc2)cc1,-4%,u,-15%,17%,40µM*,7
SMILES,PLK1 PBD block,BAZ2B block,JMJD2A Tudor inh,HP1b chromo inh,G9a inh,PI5P4K alpha inh
O=C1c2ccccc2C(=O)c2c1oc(C(F)(F)F)c2C(=O)c1ccccc1,-7%,7.1µM*,u,u,4µM*,-3
NNC(=O)CN1CCCc2ccccc21,u,-19%,3%[11.4 µM],-12%,3%,-15
COc1ccc(-c2ccc(/C=N/N3C(=O)C4C5C=CC(C6CC56)C4C3=O)o2)c([N+](=O)[O-])c1 (stereo not drawn),2%,u,u,-18%,u,-19
NS(=O)(=O)c1ccc(NC(=S)NCc2cccc(Cl)c2)cc1,-2%,11%,-16%,26%,45µM*,1
O=C(/C=C/c1ccc(Cl)cc1)Nc1ccccc1N1CCOCC1,-7%,3%,-10%,39%,-3%[59 µM],7
Cc1coc2c(C)c3oc(=O)c(CCC(=O)N[C@@H](C)C(=O)N[C@@H](Cc4ccccc4)C(=O)O)c(C)c3cc12,0%,u,89µM*,-22%,x,4
CC(=O)Nc1ccc(S(=O)(=O)NCC(CCC(=O)O)C(F)(F)F)cc1 (stereo not drawn),13µM*,-13%,16µM*,-3%,-1%,u
CCN=C1S/C(=C\c2cc(Cl)c(OC)c(OC)c2)C(=O)N1CC,-12%,-3%,14%,4%,-12%,-8
CCOC(=O)c1c(-c2ccc(C)s2)csc1N,5.3µM*,u,u,u,u,0
CC(C)c1ccc(/C=N/n2c(COc3ccccc3)n[nH]c2=S)cc1,24µM*,u,35µM*,40µM*,50µM*,-2
Cc1ccc(NCc2nnc3n2CCCCC3)cc1Cl,x,27%,-4%,42%[57 µM],6%[59 µM],x
O=C(NC(=S)Nc1ccccc1N1CCOCC1)c1ccco1,-2%,-9%,-17%,35%,50µM*,-1
COc1ccc(S(=O)(=O)CCC(=O)Nc2c(C)cccc2C)cc1,-17%,2%,-9%,36%,40µM*,-6
COc1ccc(C2=CSC3=NCCN23)cc1F,-25%,-10%,-12%,6%,28µM*,2
COc1ccc2c(CCNC(N)=S)c[nH]c2c1,19µM*,89µM*,20µM*,-18%,-42%,-4
COc1ccc(N(Cc2ccccc2)N=O)cc1,-14%,0%,27%,51%,40µM*,1
Cc1ccc(-c2nn(-c3ccccc3)cc2/C=N/n2c(-c3ccncc3)n[nH]c2=S)cc1,-6%,-3%,u,17%,u,-9
Cn1c(SCC(=O)NN2C(=O)NC(C)(c3ccccc3)C2=O)nnc1-c1ccncc1 (stereo not drawn),-7%,x,-16%,8%,x,-4
CCc1ccc(C(=O)CN2C(=O)NC3(CCc4ccccc43)C2=O)cc1 (stereo not drawn),-12%,8%,-11%,28%,14%[59 µM],-6
COc1ccc(C(=O)c2ccc(CC#N)s2)cc1,1%,u,79µM*,-11%,u,-28
